# Most compounds without a hit are left out; they make up all but 13% or so of the library.
# HCV inhibitor: inhibitors of hepatitis C virus infection | Potency, µM (top dose mostly 41.8 µM), inactives show top-dose activity change, negative = inhibition, usual class: inhibitors | Huh7.5.1 HCVcc-Cre infection, luciferase reporter, 44 h | AID 651820 | actives 3.4% (n = 340,000); note: potency is the fitted concentration of half-maximal effect
#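 Cells seeded at 1,000/well and cultured 4 h, then compounds added followed by HCVcc-Cre virus (~0.5 moi). After 44 h further culture, luciferase substrate was added, plates held 15 min at room temperature, and luminescence read for 15 sec.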
# Pf growth 96h: P. falciparum growth inhibition at 96 hour, primary screen for plastid delayed-death inhibitors; P. falciparum luciferase reporter growth, 96 h; Potency, µM (titrated, usually from 28.7 µM), for the others: at the top dose activity change, negative = inhibition, usual class: inhibitors; actives 6.9% (n = 320,000); AID 504834; note: potency is the fitted concentration of half-maximal effect
#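 Infected RBCs, 2% Hct / 0.05% parasitemia final; luciferase-reporter P. falciparum; cpd 96 h, 37 C, 5% CO2; luciferase detection reagent; luminescence.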
# HCMV antiviral: blocks human cytomegalovirus replication | HFF cells, HCMV-luciferase reporter, 72 h; stronger effect = lower value | activity change, negative = inhibition, % at 57.5 µM | actives 4.5% (n = 410,000); in the data active = activity change below about -60%; inconclusive = no clear call, values can overlap the other calls; inactive = above about -39%
#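 After 16 h attachment at 37C, HFF cells received test compound and HCMV-luciferase (1 PFU/cell); reporter luminescence read 72 h later, data normalized against buffer-only and known inhibitor Salinomycin.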
# Pf growth 48h: P. falciparum growth inhibition at 48 hours (one generation); P. falciparum luciferase growth in erythrocytes, 48 h; actives 5.9% (n = 310,000); Potency, µM (series often up to 28.7 µM), without a hit: at the top dose activity change, negative = inhibition, most hits filed as inhibitors; note: potency is the fitted concentration of half-maximal effect
#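 Growth was read as firefly luciferase luminescence after a 48 h, 37 C, 5% CO2 exposure of compounds to reporter-bearing P. falciparum cultures (0.1% parasitemia, 2% hematocrit final) in Albumax-supplemented RPMI 1640.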
# * marks the source's active call; other numbers are inactive results; ? = inconclusive; . = not tested or not shown; [ ] = another dose, or the depositor's remark. Unless noted, calls come from the whole dose curve; as a rule, active = well fitted inhibition curve with a large enough effect; inconclusive = small, poorly fitted or top-dose-only effect, or another doubt; inactive = no such curve, though single readings can be large or run the other way. % is set by controls: 0 for no effect and ±100 for the full control effect.
SMILES,HCV inhibitor,Pf growth 96h,HCMV antiviral,Pf growth 48h
O=C(Nc1cccc(Cl)c1Cl)c1ccc2c(c1)N(Cc1cccc(Cl)c1)C(=O)c1ccccc1S2(=O)=O,.,.,-1.8,.
O=C(CSc1nc2c([nH]c3ccccc32)c(=O)n1-c1cccc(Cl)c1)c1ccccc1,.,.,3.1,.
Cn1c(SCC(=O)c2ccccc2)nnc1C1COc2ccccc2O1 (centres undefined),2.0%,-5.4%,-17.8,15.7%
O=C(Cc1ccc(Cl)cc1)N1CCOCC1,14.2%,14.7µM*,-15.1,0.0%
O=C(C[N+]1(CC#Cc2ccccc2)CCCCC1)c1ccccc1,9.2%,?,-34.9,9.28µM*
O=C(O)CC(CNS(=O)(=O)c1ccccc1)c1ccccc1 (centres undefined),?,10.4µM*,-75.3*,19.0%
O=C(Nc1ccc(N2CCOCC2)cc1)Nc1ccc2nc(-c3ccco3)c(-c3ccco3)nc2c1,6.31µM*,2.3%,-60.4*,?
CCOC(=O)c1cc(-c2ccccc2)nc2nc(N3CCCCC3)sc12,-18.7%,51.2%,-4.5,-8.6%
O=C(CSc1nnc2scc(-c3ccccc3)n12)c1ccc2c(c1)OCCO2,14.7%,2.08µM*,22.9,.
COc1cc(NC(=O)CCn2c(-c3ccccc3)cc(C(C)=O)c2C)cc(OC)c1,.,.,0.0,.
CCCCn1c(N)c(N(CCOC)C(=O)c2cc(-c3ccc(OC)cc3)nc3ccccc23)c(=O)[nH]c1=O,-7.0%,?,?,9.28µM*
CCOC(=O)CSc1nc2cc3c(cc2c(=O)n1CCCC(=O)NCc1ccc2c(c1)OCO2)OCO3,.,.,-32.1,.
OCCNc1ncnc2c1c(-c1ccccc1)c(-c1ccccc1)n2Cc1ccco1,?,-15.3%,-62.9*,.
CC(C)(C)n1nnnc1C(c1cccnc1)N(Cc1ccccc1)Cc1ccco1 (centres undefined),15.9%,1.85µM*,-21.1,2.94µM*
Cc1nc(Nc2nc(CSc3ccc(Cl)cc3)cc(=O)[nH]2)nc2ccccc12,5.3%,?,-17.0,0.0%
COc1cccc2sc(N)nc12,-3.7%,22.5%,-25.9,30.3%
CCN1CCc2c(sc(NC(=O)c3ccc(S(=O)(=O)N(CC)c4ccccc4)cc3)c2C(N)=O)C1,?,13.1µM*,-31.7,?
O=C(CCl)NC1CCCc2ccccc21 (centres undefined),13.4%,48.2%,-109.4*,11.7µM*
CNC(=O)c1ccc(NC(=O)C2CCN(c3ncnc4sc(C)c(C)c34)CC2)cc1,-21.4%,?,?,?
CCOC(=O)c1c(NC(C)=O)sc2c(OCCN(CC)CC)c(Br)ccc12,12.6µM*,89.4%,?,?
CCNCC(=O)N1c2ccccc2CCc2ccc(NC(=O)OC(C)C)cc21,?,-33.2%,-19.1,11.7µM*
O=C1C2C3C=CC(C3)C2C(=O)N1c1cccc2cccnc12 (centres undefined),-2.5%,5.86µM*,7.1,0.1%
CCN1CCc2c(sc(NC(=O)c3ccc(C(=O)c4ccccc4)cc3)c2C(N)=O)C1,?,?,-6.6,?
Cc1cc2oc(=O)cc(CN3CCCC3)c2cc1Cl,.,.,41.7,.
O=C(Cn1cnc2onc(-c3ccc(F)cc3)c2c1=O)N1CCN(c2ccccc2F)CC1,.,.,-11.9,.
SMILES,HCV inhibitor,Pf growth 96h,HCMV antiviral,Pf growth 48h
COc1cc2c(C(=O)N(C)c3cc(Cl)ccc3OC)cn(CC(C)C)c(=O)c2cc1OC,.,.,-60.5*,.
c1ccc2c(C3=NNC(=NC4CCCCC4)SC3)c[nH]c2c1,-26.8%,14.7µM*,74.5,?
CCOC(=O)COc1ccc(S(=O)(=O)N2CCN(C(=O)OCC)CC2)cc1,11.6%,149.3%,17.0,-5.6%
Cn1cccc1C(=O)OCC(=O)N1CCc2ccccc2C1,.,.,-61.1*,.
C=CCOC(=O)Nc1nc(CCNC(=O)OC(C)(C)C)c(C(=O)O)s1,.,.,3.6,.
CCOC(=O)c1csc(N/N=C2\CCCc3ccccc32)n1,?,?,16.2,.
CC1(C(=O)NS(=O)(=O)c2cccc(C#N)c2)CCN1C(=O)CC1CCCC1 (centres undefined),.,.,-31.5,.
COc1cccc(Cn2cccc(NC(=O)NCc3ccccc3)c2=O)c1,?,-26.2%,16.1,-6.7%

# High-throughput results deposited in PubChem by National Center for Advancing Translational Sciences (NCATS).
